Several values for one entry are separate records, joined by “and”; a condition that tells them apart may be missing. Equal entries are not always repeated. Screen size: about 5,500 compounds; about 2,000 (36%) were called active. Not shown: some 18% with an inconclusive outcome. Cut-off read from the data, not from the text of the source: active = normalized growth mostly below about 0.91 (no sharp cut-off); inconclusive = no clear call, values can overlap the other calls; inactive = mostly above about 0.92. This is one part of the list.
Experiment: chemical genetic growth profiling, strain panel (AID 1159580);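 note: tested at 20 µM; growth read once vehicle control cultures reached saturation at 30 °C; 1 = growth at the plate median or of vehicle wells; lower values mean less growth of the strain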
Conditions: S. cerevisiae deletion strains, growth OD

Measured: normalized growth

NC(=O)c1ncn([C@@H]2O[C@H](CO)[C@@H](O)[C@H]2O)n1
inactive: locus YAL013W, strain DEP1, stronger effect = lower value 1 | locus YAL021C, strain ccr4, stronger effect = lower value 1.02 | locus YAL026C, strain drs2, stronger effect = lower value 0.995 | locus YAL030W, strain snc1, stronger effect = lower value 0.998 | locus YBL061C, strain skt5, stronger effect = lower value 0.975 | locus YBR009C, strain hhf1, stronger effect = lower value 0.992 | locus YBR021W, strain FUR4, stronger effect = lower value 0.965 | locus YBR023C, strain chs3, stronger effect = lower value 0.981 | locus YBR171W, strain sec66, stronger effect = lower value 0.993 | locus YBR229C, strain ROT2, stronger effect = lower value 0.993 | locus YBR231C, strain swc5, stronger effect = lower value 0.997 | locus YBR279W, strain paf1, stronger effect = lower value 0.978 | locus YCL011C, strain gbp2, stronger effect = lower value 0.981 | locus YCL016C, strain dcc1, stronger effect = lower value 0.979 | locus YCL029C, strain bik1, stronger effect = lower value 0.981 | locus YCL061C, strain MRC1, stronger effect = lower value 0.983 | locus YCL069W, strain vba3, stronger effect = lower value 0.996 | locus YCR088W, strain abp1, stronger effect = lower value 0.994 | locus YDL005C, strain med2, stronger effect = lower value 0.982 | locus YDL035C, strain GPR1, stronger effect = lower value 1.02 | locus YDL040C, strain nat1, stronger effect = lower value 0.978 | locus YDL074C, strain BRE1, stronger effect = lower value 1.04 | locus YDL101C, strain DUN1, stronger effect = lower value 0.998 | locus YDL134C, strain PPH21, stronger effect = lower value 1 | locus YDL185W, strain tfp1, stronger effect = lower value 0.978 | locus YDL192W, strain arf1, stronger effect = lower value 0.98 | locus YDR001C, strain nth1, stronger effect = lower value 0.996 | locus YDR069C, strain doa4, stronger effect = lower value 0.989 | locus YDR101C, strain arx1, stronger effect = lower value 0.993 | locus YDR137W, strain rgp1, stronger effect = lower value 0.97 | locus YDR150W, strain NUM1, stronger effect = lower value 0.988 | locus YDR159W, strain sac3, stronger effect = lower value 0.978 | locus YDR162C, strain NBP2, stronger effect = lower value 0.968 | locus YDR195W, strain ref2 0.979 | locus YDR297W, strain sur2, stronger effect = lower value 0.99 | locus YDR318W, strain mcm21, stronger effect = lower value 0.995 | locus YDR334W, strain swr1, stronger effect = lower value 0.99 | locus YDR335W, strain msn5, stronger effect = lower value 0.991 | locus YDR388W, stronger effect = lower value 0.995 | locus YDR392W, strain spt3, stronger effect = lower value 0.995 | locus YDR502C, strain sam2, stronger effect = lower value 0.992 | locus YEL003W, strain gim4, stronger effect = lower value 0.999 | locus YEL037C, strain rad23, stronger effect = lower value 0.993 | locus YEL061C, strain CIN8 (second series), stronger effect = lower value 0.994 | locus YEL061C, strain CIN8, stronger effect = lower value 0.999 | locus YER015W, strain faa2, stronger effect = lower value 0.988 | locus YER016W, strain bim1, stronger effect = lower value 0.988 | locus YER110C, stronger effect = lower value 0.989 | locus YER111C, strain swi4, stronger effect = lower value 0.996 | locus YER155C, strain BEM2 (second series), stronger effect = lower value 0.989 | locus YER155C, strain BEM2, stronger effect = lower value 0.995 | locus YER167W, strain BCK2, stronger effect = lower value 1.01 | locus YFR010W, strain ubp6, stronger effect = lower value 0.999 | locus YGL078C, strain dbp3, stronger effect = lower value 0.985 | locus YGL086W, strain mad1, stronger effect = lower value 0.997 | locus YGL167C, strain pmr1, stronger effect = lower value 0.983 | locus YGL173C, strain kem1, stronger effect = lower value 0.974 | locus YGL227W, strain vid30, stronger effect = lower value 0.986 | locus YGL240W, strain doc1, stronger effect = lower value 0.984 | locus YGL248W, strain PDE1, stronger effect = lower value 0.996 | locus YGL253W, strain hxk2, stronger effect = lower value 0.982 | locus YGR078C, strain PAC10, stronger effect = lower value 1.02 | locus YGR135W, strain pre9, stronger effect = lower value 0.979 | locus YGR229C, strain SMI1, stronger effect = lower value 1.01 | locus YGR252W, strain gcn5, stronger effect = lower value 0.993 | locus YHR013C, strain ard1, stronger effect = lower value 0.953 | locus YHR027C, strain rpn1, stronger effect = lower value 0.974 | locus YHR030C, strain SLT2, stronger effect = lower value 0.999 and 0.988 | locus YHR079C, strain IRE1 (second series), stronger effect = lower value 1 | locus YHR079C, strain IRE1, stronger effect = lower value 0.98 | locus YHR094C, strain hxt1, stronger effect = lower value 0.981 | locus YHR129C, strain ARP1, stronger effect = lower value 1.01 | locus YHR142W, strain chs7, stronger effect = lower value 0.999 | locus YHR200W, strain rpn10, stronger effect = lower value 0.993 | locus YIL066C, strain RNR3, stronger effect = lower value 0.995 | locus YIL073C, strain SPO22, stronger effect = lower value 0.946 | locus YIL125W, strain kgd1, stronger effect = lower value 0.997 | locus YIR030C, strain dcg1, stronger effect = lower value 0.99 | locus YJL092W, strain hpr5, stronger effect = lower value 0.992 | locus YJL095W, strain BCK1 (second series), stronger effect = lower value 0.987 | locus YJL095W, strain BCK1, stronger effect = lower value 1.02 and 0.977 | locus YJL115W, strain asf1, stronger effect = lower value 0.994 | locus YJL129C, strain trk1, stronger effect = lower value 0.995 | locus YJL134W, strain LCB3, stronger effect = lower value 1 | locus YJL154C, strain vps35, stronger effect = lower value 1.01 | locus YJL164C, strain tpk1, stronger effect = lower value 0.978 | locus YJL166W, strain qcr8, stronger effect = lower value 0.988 | locus YJL168C, strain set2, stronger effect = lower value 1 | locus YJL187C, strain SWE1 (second series), stronger effect = lower value 0.983 | locus YJL187C, strain SWE1, stronger effect = lower value 0.986 | locus YJR043C, strain POL32, stronger effect = lower value 0.977 | locus YJR066W, strain TOR1, stronger effect = lower value 0.959

From PubChem BioAssay AID1159580 (chemical genetic matrix, 2015)
